PAFAH1B3 FP inh: blocks human PAF acetylhydrolase 1B catalytic subunit 3; Q15102; recombinant PAFAH1B3, FP-rhodamine probe, fluorescence polarization; inhibition, % at 3.39 µM; 340,000 tested, 0.28% active; AID 492972;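 active = inhibition above the screen-wide average of all tested compounds plus 3 SD, cut at about 25% in these data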;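 also: 0% = enzyme with DMSO only and 100% = wells lacking PAFAH1B3 protein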
pPAFAH FP inh: pPAFAH (human) enzyme inhibition; Q13093; recombinant pPAFAH, FP-rhodamine probe fluorescence polarization; inhibition, % at 3.39 µM; 330,000 tested, 1.5% active; AID 463082;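 active = inhibition above the mean inhibition across the screen plus 3 SD, cut at about 25% in these data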;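 also: inhibitors block binding of the rhodamine activity-based probe so polarization drops; 0% = enzyme with DMSO and 100% = wells lacking pPAFAH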
PAFAH2 inh: inhibitors of human PAFAH2. recombinant PAFAH2, FP-rhodamine activity probe, fluorescence polarization. 340,000 tested, 0.99% active. inhibition, % at 3.39 µM. Q99487. AID 492956;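 active = inhibition above the mean over all tested compounds plus 3 SD, cut at about 30% in these data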;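 also: inhibitors block probe labeling of enzyme so polarization drops; 0% = enzyme with DMSO and 100% = wells lacking PAFAH2 protein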
PAFAH1B2 inh: inhibitors of human PAFAH1B2. P68402. AID 492953. 340,000 tested, 1.2% active. inhibition, % at 3.39 µM. recombinant PAFAH1B2, FP-rhodamine activity probe, fluorescence polarization;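 active = inhibition above the mean of all tested compounds plus 3 SD, cut at about 24% in these data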;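 also: 0% = enzyme with DMSO and 100% = wells lacking PAFAH1B2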
Target sequence (P68402 whole entry, looked up): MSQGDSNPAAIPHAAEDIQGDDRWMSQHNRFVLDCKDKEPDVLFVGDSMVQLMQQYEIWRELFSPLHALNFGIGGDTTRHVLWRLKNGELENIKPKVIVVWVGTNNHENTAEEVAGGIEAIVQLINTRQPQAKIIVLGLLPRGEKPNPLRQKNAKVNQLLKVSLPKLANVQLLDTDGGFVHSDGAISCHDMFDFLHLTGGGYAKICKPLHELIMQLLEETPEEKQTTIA
Pemphigus Ab inh: blocks pemphigus antibody binding to human desmoglein-3. P32926. DSG3-coupled beads, scFv-anti-DSG3-GFP binding, flow cytometry; active compounds read low. binding (percent of control), % at 10 µM. 310,000 tested, 0.48% active. AID 588358;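 active = binding more than 3 SD below its plate's average and above zero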;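 also: hits lower antibody fragment binding to DSG3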
PfM18AAP inh-1: blocks P. falciparum M18 aspartyl aminopeptidase. recombinant PfM18AAP, H-Glu-NHMec fluorogenic cleavage. inhibition, % at 7.35 µM. 290,000 tested, 1.2% active;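 active = inhibition above the campaign mean inhibition over all tested compounds plus 3 SD, cut at about 28% in these data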;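 also: 0% = plate median of test compound wells and 100% = 2 mM ZnCl2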
PfM18AAP inh-2: confirmation of Plasmodium falciparum M18 aspartyl aminopeptidase inhibitors; shares compounds with PfM18AAP inh-1; recombinant PfM18AAP, H-Glu-NHMec fluorogenic cleavage; inhibition, % at 7.35 µM; 2,400 tested, 28% active; AID 2170;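 active = mean inhibition over replicate wells above the hit cutoff set for the earlier primary screen, cut at about 29% in these data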;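 also: 0% = median of test compound wells and 100% = 2 mM ZnCl2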
CTSL1 confirm: Cathepsin L (human) inhibition, confirmation | purified cathepsin L1, Z-Leu-Arg-MCA fluorescence | 2,400 tested, under 10 active | AID 2178 | inhibition, % at 5.96 µM | shares compounds with PfM18AAP inh-1;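 active = average inhibition across replicates above the hit cutoff set in the earlier primary screen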;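 also: 0% = median of test compound wells and 100% = Z-Phe-Ala-diazomethylketone 1 µM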
Target sequence (P07711 whole entry, looked up): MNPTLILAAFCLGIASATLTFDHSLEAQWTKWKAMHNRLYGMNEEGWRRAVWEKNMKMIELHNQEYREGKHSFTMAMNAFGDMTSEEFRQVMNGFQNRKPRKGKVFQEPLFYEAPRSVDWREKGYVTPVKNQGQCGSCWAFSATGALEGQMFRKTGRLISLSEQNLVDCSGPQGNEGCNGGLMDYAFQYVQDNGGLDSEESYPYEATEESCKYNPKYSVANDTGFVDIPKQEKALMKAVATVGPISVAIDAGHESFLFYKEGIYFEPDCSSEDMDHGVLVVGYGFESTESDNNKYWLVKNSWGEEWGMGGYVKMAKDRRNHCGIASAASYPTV
* marks the source's active call; other numbers are inactive results; x = no result shown. Most compounds without a hit are left out; they make up all but 3.8% or so of the library.

SMILES	PAFAH1B3 FP inh	pPAFAH FP inh	PAFAH2 inh	PAFAH1B2 inh	Pemphigus Ab inh	PfM18AAP inh-1	PfM18AAP inh-2	CTSL1 confirm
O=C(NNc1cc(C(F)(F)F)ccc1Cl)c1ccc(=O)[nH]c1	1	-1	-6	4	x	44*	19	2
O=C(c1ccc(CS(=O)Cc2cccc(Cl)c2)o1)N1CCN(c2ccc(F)cc2)CC1 (centres undefined)	x	x	x	x	99	x	x	x
O=C(NNC(=O)c1ccc2ccccc2c1O)Nc1ccc(F)cc1	19	18	-6	5	103	34*	-3	3
CCn1cc(C2C3=C(CC(C)(C)CC3=O)N(c3ccccc3)C3=C2C(=O)CC(C)(C)C3)c(C)n1	2	3	-3	-1	x	4	x	x
COc1cc(-c2c(C#N)c(N)nc3[nH]c(=S)[nH]c(=O)c23)ccc1O	8	2	2	6	96	33*	21	7
CCN(CC)S(=O)(=O)c1cccc(C(=O)N/N=C/c2ccc(O)c(O)c2O)c1	17	30*	8	14	x	42*	27	0
NC(=O)Cc1c[nH]c2cccc(O)c12	12	3	3	3	106	47*	12	-5
COC(=O)Cc1ccc(NC(=S)NNC(=O)C2CC2)cc1	1	-4	1	0	111	8	x	x
COc1cccc2c1C(=O)C=C(C)C2=O	11	1	3	2	95	3	x	x
COc1ccc(NC(=O)N2CCCC2C(=O)NCCc2ccccc2)cc1 (centres undefined)	9	x	1	-9	114	-11	x	x
O=C(/C=C1\SC(=O)NC1=O)Nc1ccc(F)cc1	5	-2	-7	3	102	36*	-56	7
Cc1ccc2nc3c(c(Nc4ccc(O)cc4)c2c1)CCC3	2	13	0	-2	118	33*	10	-1
CCCCc1nc2cc(C(=O)N3CCCCC3CCNC(C)=O)ccc2o1 (centres undefined)	10	5	2	-4	x	-2	x	x
CCOc1cc(C(=O)OCC(=O)c2c(C)[nH]c3ccccc23)ccc1OCC(=O)N1CCOCC1	3	-5	-3	2	93	-4	x	x
Cc1ccc(/C(O)=C/c2nc3cc(C)ccc3oc2=O)cc1	x	5	x	x	99	39*	-36	-10
O=C(CC1CCCC1)Nc1ccc2c(c1)CCC2	9	3	2	6	112	46*	-30	-5
Cc1ccc(Cn2c(=O)n(C)c(=O)c3sccc32)cc1	7	-2	-3	2	97	1	x	x
COc1cc(C)c(NC(=O)C(=S)NCCc2ccccc2)cc1C	-2	2	0	-1	99	48*	4	4
O=C(O)CC1CCC(=C(Cl)Cl)C1 (centres undefined)	-11	-4	3	0	97	64*	-25	3
COc1ccc(-c2cc3ccc(OCC(=O)NCC4CCC(C(=O)O)CC4)cc3oc2=O)cc1 (centres undefined)	6	5	-4	3	102	4	x	x
CC(=O)NC(Cc1cc(C)ccc1C)C(=O)N1CCN(C(=O)c2ccc([N+](=O)[O-])cc2)CC1 (centres undefined)	1	2	3	1	103	-7	x	x
CCc1ccccc1NC(=O)CN(C1CCCCC1)S(C)(=O)=O	7	2	0	4	116	-3	x	x
O=C(Cn1ncc(Cl)c(Cl)c1=O)N1CCN(Cc2ccccc2)CC1	2	x	5	9	100	0	x	x
COc1ccc(O)c(/C=N/c2sc(C)c(C)c2C#N)c1	2	7	4	1	x	42*	-23	-1
O=C(NC1CCCC1)C1CC(O)CN1C(=O)Nc1ccccc1 (centres undefined)	-7	5	-10	-1	x	-3	x	x
SMILES	PAFAH1B3 FP inh	pPAFAH FP inh	PAFAH2 inh	PAFAH1B2 inh	Pemphigus Ab inh	PfM18AAP inh-1	PfM18AAP inh-2	CTSL1 confirm
Cc1cc(=O)n2nc(N3CCCC(C(=O)Nc4ccc(C)c(C)c4)C3)sc2n1 (centres undefined)	-7	20	20	3	113	0	x	x
COc1ccccc1NS(=O)(=O)c1cc(NC(=O)c2cccs2)ccc1N1CCCC1	-3	-1	-33	-6	95	36*	-4	3
CNC(=S)NNc1ccccc1[N+](=O)[O-]	1	8	-1	1	x	57*	61*	1
CCC1CCCCN1CCCNC(=O)c1ccc(N2CCOCC2)c(NS(=O)(=O)c2ccc(OC)cc2)c1 (centres undefined)	-1	0	1	6	100	-3	x	x
Cc1[nH]nc2c(=S)[nH]c(=O)[nH]c12	x	x	x	x	97	x	x	x
COc1cc(C(NC(C)=O)NC(C)=O)ccc1OCc1ccccc1	9	1	0	5	107	-3	x	x
Cc1cccc(C(=O)n2cnnc2N)c1	1	-1	1	0	99	45*	56*	-1
CNC[C@H](O)c1ccc(O)c(O)c1	10	1	-1	3	106	54*	66*	-8
COc1ccc(N2CCN(CCCn3cnc4c(OC)ncnc43)CC2)cc1	x	x	x	x	103	x	x	x
COc1cc(/C=N/NC(=O)/C(=C\c2ccc3c(c2)OCO3)NC(=O)c2ccccc2)ccc1O	5	-1	10	5	96	9	x	x
O=C(NNC(=O)C1CCN(S(=O)(=O)c2ccccc2)CC1)c1ccccc1O	6	2	9	9	98	40*	-8	-7
NS(=O)(=O)c1ccc(CCNC(=O)CSc2nc3c(sc(=S)n3-c3ccccc3)c(=O)[nH]2)cc1	x	x	x	x	105	x	x	x
O=C(O)c1ccc2c(c1)C1C=CCC1C(c1ccncc1)N2 (centres undefined)	21	25*	0	1	103	37*	7	-2
O=C(COC(=O)/C=C/c1ccccc1)NC1CCS(=O)(=O)C1 (centres undefined)	11	2	6	-4	x	x	x	x
COCCNC(=O)c1ccc(N2CC3CC(C2)c2cccc(=O)n2C3)c(NC(=O)c2ccccc2Cl)c1 (centres undefined)	x	x	x	x	113	x	x	x
Oc1cc(O)c2c(c1)O[C@H](c1ccc(O)c(O)c1)[C@H](O)C2	1	6	-8	2	101	81*	66*	1
COc1ccc(S(=O)(=O)N2CCN(C(=O)c3ccccc3Cc3ccccc3)CC2)cc1OC	x	x	x	x	100	x	x	x
Cc1ccccc1OCCn1c(C)nc2ccccc21	15	2	-8	9	112	-15	x	x
COc1ccc(Nc2nc(NN)nc(C)c2[N+](=O)[O-])cc1	11	9	-1	15	102	52*	22	-1
CCN(CCCNC(=O)C1CCCN(S(=O)(=O)CC)C1)c1cccc(C)c1 (centres undefined)	9	5	6	1	106	47*	-40	-3
Nc1cccc2nsnc12	6	6	-1	1	114	9	x	x

Screening results as filed in PubChem.
